# Experimental data as given in PubChem BioAssay.
# “And” between values parts separate entries of the source, which are not always exact repeats. Equal entries are not always repeated. Results filed as inconclusive are left out. The source made the active and inactive calls.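 How the source made its calls, unless noted: active means compounds whose cell count with miR-34 switched on is under 0.7 times the count with it off; inactive means the rest.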
# Assays:
# [1] = Wnt pathway potentiators raising nuclear beta-catenin – imaging, WNT3A-conditioned medium, mouse C2C12, NPC library, primary screen (AID 1117326; in the data active means nuclear beta-catenin stimulation mostly above about 4.2%, no sharp cut-off; inactive means mostly below about 10%; further: reference of the scale not given here); conditions: stronger effect = higher value
# [2] = stimulators of insulin release from INS-1E, primary screen, cell-based, 5 mM glucose, NPC library (AID 1117329;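 active means compound raises insulin release from rat beta cells at 5 mM glucose, no numeric limit stated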; further: reference of the scale not given here); conditions: rat INS-1E insulin secretion, at 10 µM, stronger effect = higher value
# [3] = growth inhibition of GSK3B-pretreated HCT116 cells – cell-based, CellTiter-Glo, 0.2 to 20 µM (AID 1117336;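 active means compounds lowering colon cancer cell viability after pretreatment blocking the GSK3B kinase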); conditions: HCT116 viability after GSK3B inhibitor, at 20 µM, stronger effect = higher value
# [4] = inhibition of endothelial tube formation, primary screen, imaging, VEGF stimulated, CD31 staining, tube area, NPC library (AID 1117340;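 active means compound that reduces growth-factor-driven endothelial tube area in a mixed cell culture, no cutoff stated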); conditions: VEGF-stimulated ADSC/ECFC co-culture, at 10 µM, stronger effect = higher value
# [5] = GLP1 release stimulators, primary, NCI-H716, NPC library (AID 1117341;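 active means compound raises GLP1 secretion from the human gut endocrine cells, with no numeric limit stated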; further: reference of the scale not given here); conditions: NCI-H716 cells, at 10 µM, stronger effect = higher value
# [6] = HCT116 colon cancer cell growth inhibition, primary screen, CellTiter-Glo luminescence, NPC library (AID 1117342;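 active means compounds that lower survival of HCT116 colon cancer cells in the luminescence readout, no numeric limit stated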); conditions: at 20 µM (top of the series)
# [7] = reduced SW480 viability measured with CellTiter-Glo, NPC library, primary (AID 1117343;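 active means compounds that lower viability of the colon cancer cells in the luminescence readout, with no numeric limit stated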); conditions: CellTiter-Glo luminescence; at 20 µM (top of the series) unless noted
# [8] = NPC library primary testing for decreased DLD-1 cell viability via CellTiter-Glo (AID 1117346;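 active means compounds that lower survival of DLD-1 colon cancer cells in the luminescence readout, no cutoff given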); conditions: DLD-1 viability, CellTiter-Glo luminescence; at 20 µM (top of the series)
# [9] = tested on: Aerobactin synthetase IucA (Klebsiella pneumoniae); test: inhibition of K. pneumoniae IucA enzyme – biochemical, Tocris library, absorbance (AID 1345561; call rule not given here;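 further: 100% = enzyme without compound and 0% = no enzyme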); conditions: purified IucA enzyme assay, absorbance (OD) read-out; stronger effect = lower value;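 tested at 8 µM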
# [10] = viability loss with induced miR-34 in A549 – imaging, A549 dox-inducible miR-34, nuclei and caspase counts, primary screen (AID 1347080); conditions: A549 miR-34 inducible, Hoechst nuclei count, 48 h
# [11] = galactose survival enhancers in mitochondrial complex I cybrids – cell-based, galactose medium, ATP luminescence, primary screen (AID 1645843;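 active means z-score of at least 1.8 in each of two replicates, scored against plate mean and spread of sample wells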;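 further: positive z means more ATP and so rescue of galactose-driven cybrid death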); conditions: complex I mutant cybrid cells, 72 h, stronger effect = higher value
# [12] = MELAS cybrid and Rieske KO viability enhancers – cell-based, MELAS cybrids, Rieske KO mouse fibroblasts, CellTiter-Glo, primary screen (AID 1508586;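 active means mean z-score across replicates of 1.96 or higher in either the MELAS or the Rieske mutant cell line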;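 further: z relative to plate mean and SD of compound and empty wells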); conditions: low glucose
# [13] = biological target: NAD(+) hydrolase SARM1 (Homo sapiens) (UniProt Q6SZW1); test: blocking NAD cleavage by SARM1 SAM-TIR – cell lysate, NAD-Glo luminescence (AID 1508614;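 active means compound whose remaining NAD level is above about 45 nM, limit read from the data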); conditions: SAM-TIR HEK293T lysate NADase, at 1 µM, stronger effect = higher value
# [14] = viability loss in pontine glioma line – cell-based, SU-DIPG-XIII, MIPE4.0, CellTiter-Glo, qHTS, dose response (AID 1347061; cut-off not given, nearly all actives have AC50 up to about 37 µM;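 further: cells exposed to compound for 48 hours before readout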); conditions: CellTiter-Glo ATP luminescence
# [15] = P. berghei load reduction in hepatocytes – cell-based, HepG2, luciferase luminescence, HepG2 viability, primary screen (AID 624349; in the data active means parasite load remaining mostly below about 12%, no sharp cut-off; inactive means mostly above about 10%;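 further: 100% = mean of DMSO negative control wells on the same plate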); conditions: P. berghei liver stage in HepG2, luciferase luminescence, concentration not given here; parasite load remaining: stronger effect = lower value; viability: measured here: HepG2 viability without parasites
# [16] = stronger effect = lower value, cell number ratio, induced over uninduced
# [17] = measured here: relative caspase fold change +Dox/-Dox
# [18] = measured here: total cells with miR-34 induction, stronger effect = lower value
# [19] = measured here: total cells without miR-34 induction
# Sequence of NAD(+) hydrolase SARM1 (Homo sapiens) (Q6SZW1 whole entry, looked up): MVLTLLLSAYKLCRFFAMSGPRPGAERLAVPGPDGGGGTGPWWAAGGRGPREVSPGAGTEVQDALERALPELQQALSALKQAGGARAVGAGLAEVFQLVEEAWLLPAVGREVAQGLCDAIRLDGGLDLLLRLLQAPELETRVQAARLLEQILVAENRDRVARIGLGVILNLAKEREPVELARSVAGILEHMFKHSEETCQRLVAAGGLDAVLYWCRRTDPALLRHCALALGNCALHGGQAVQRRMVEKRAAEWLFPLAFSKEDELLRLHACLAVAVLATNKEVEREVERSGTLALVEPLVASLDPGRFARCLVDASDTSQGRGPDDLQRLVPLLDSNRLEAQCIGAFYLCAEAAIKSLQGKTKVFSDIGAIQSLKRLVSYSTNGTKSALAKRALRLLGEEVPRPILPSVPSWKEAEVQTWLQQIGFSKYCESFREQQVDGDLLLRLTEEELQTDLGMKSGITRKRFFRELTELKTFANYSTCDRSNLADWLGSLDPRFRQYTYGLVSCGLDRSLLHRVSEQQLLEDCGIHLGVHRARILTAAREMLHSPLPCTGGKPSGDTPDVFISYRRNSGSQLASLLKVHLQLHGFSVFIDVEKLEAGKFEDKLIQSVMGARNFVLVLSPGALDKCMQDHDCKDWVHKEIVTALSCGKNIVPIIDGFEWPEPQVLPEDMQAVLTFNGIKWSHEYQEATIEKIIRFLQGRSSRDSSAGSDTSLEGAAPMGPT
smiles,measurement,setting,value
COc1cc2c(cc1OC)[C@@H]1CC(=O)[C@@H](CC(C)C)CN1CC2,nuclear beta-catenin stimulation,[1]; at 10 µM,0.6% (inactive)
same,nuclear beta-catenin stimulation,"[1]; stimulation, at 2 µM",0.1%
same,insulin secretion stimulation,[2],-1.9% (inactive)
same,viability decrease,[3],-9.4% (inactive)
same,tube area decrease,[4],-10% (inactive)
same,GLP1 secretion stimulation,[5],-2.7% (inactive)
same,inhibition of viability,[6],21.4% (inactive)
same,viability decrease (inhibition),[7],2.6% (inactive)
same,viability decrease (inhibition),[8],5.2% (inactive)
same,remaining activity,[9],81.5% (inactive)
same,fold change,[10]; [16],0.993 (inactive)
same,fold change,[10]; [17],1.02
same,cell count,[10]; [18],8740
same,cell count,[10]; [19],8800
same,z-score,[11],0.105 (inactive)
C[C@H]1O[C@H](O[C@H]2[C@H](O)[C@@H](O)[C@@H](O[C@H]3[C@H](O)[C@@H](O)[C@H](O)O[C@@H]3CO)O[C@@H]2CO)[C@H](O)[C@@H](O)[C@@H]1N[C@H]1C=C(CO)[C@@H](O)[C@H](O)[C@H]1O,nuclear beta-catenin stimulation,[1]; at 10 µM,-0.6% (inactive)
same,nuclear beta-catenin stimulation,"[1]; stimulation, at 2 µM",-1.1%
same,insulin secretion stimulation,[2],0.7% (inactive)
same,viability decrease,[3],-5.3% (inactive)
same,tube area decrease,[4],-8.2% (inactive)
same,GLP1 secretion stimulation,[5],-2.2% (inactive)
same,inhibition of viability,[6],18.9% (inactive)
same,viability decrease (inhibition),[7],-0.4% (inactive)
same,viability decrease (inhibition),[8],-0.5% (inactive)
same,remaining activity,[9],108% (inactive)
same,fold change,[10]; [16],0.838 (inactive)
same,fold change,[10]; [17],1.97
same,cell count,[10]; [18],7710
same,cell count,[10]; [19],9210
same,z-score,"[12]; MELAS cybrid survival, CellTiter-Glo 48 h, stronger effect = higher value",-0.1 (inactive)
same,z-score,"[12]; Rieske KO mouse fibroblast survival, CellTiter-Glo 72 h",-0.573
same,z-score,[11],0.18 (inactive)
CN1CCC[C@@H]1Cc1c[nH]c2ccc(CCS(=O)(=O)c3ccccc3)cc12,nuclear beta-catenin stimulation,[1]; at 10 µM,1.8% (inactive)
same,nuclear beta-catenin stimulation,"[1]; stimulation, at 2 µM",1%
same,insulin secretion stimulation,[2],3.3% (inactive)
same,viability decrease,[3],30.6% (inactive)
same,tube area decrease,[4],0.6% (inactive)
same,GLP1 secretion stimulation,[5],5.3% (inactive)
same,inhibition of viability,[6],36.8% (inactive)
same,viability decrease (inhibition),[7],19.5% (inactive)
same,viability decrease (inhibition),[8],-0.8% (inactive)
same,remaining activity,[9],117% (inactive)
same,fold change,[10]; [16],0.993 (inactive) and 0.947 (inactive)
same,fold change,[10]; [17],1.11 and 0.557
same,cell count,[10]; [18],9730 and 9170
same,cell count,[10]; [19],9790 and 9680
same,remaining NAD,[13],10 nM (inactive)
same,z-score,[11],-0.6 (inactive) and -0.525 (inactive)
OC(CN1CCC(Cc2ccc(F)cc2)CC1)c1ccc(Cl)cc1 (stereo unspecified),nuclear beta-catenin stimulation,[1]; at 10 µM,2% (inactive)
same,nuclear beta-catenin stimulation,"[1]; stimulation, at 2 µM",2.8%
same,insulin secretion stimulation,[2],2.2% (inactive)
same,viability decrease,[3],78.9% (active)
same,tube area decrease,[4],-4.2% (inactive)
same,GLP1 secretion stimulation,[5],2.9% (inactive)
same,inhibition of viability,[6],78.6% (active)
same,viability decrease (inhibition),[7],67.1% (active)
same,viability decrease (inhibition),[8],75.2% (active)
same,remaining activity,[9],78.5% (inactive)
same,outcome,[14],inactive
same,fold change,[10]; [16],1.15 (inactive) and 0.894 (inactive)
same,fold change,[10]; [17],0.858 and 1.23
same,cell count,[10]; [18],6880 and 8360
same,cell count,[10]; [19],6000 and 9350
same,z-score,[11],-0.6 (inactive) and 0.185 (inactive)
CN(C)C/C=C(/c1ccc(Br)cc1)c1cccnc1,parasite load remaining,[15],94.7% (inactive) and 60.5% (inactive)
same,viability,[15],85.2% and 195%
same,nuclear beta-catenin stimulation,[1]; at 10 µM,1.1% (inactive)
same,nuclear beta-catenin stimulation,"[1]; stimulation, at 2 µM",-0.9%
same,insulin secretion stimulation,[2],45% (active)
same,viability decrease,[3],-1.3% (inactive)
same,tube area decrease,[4],9.7% (inactive)
same,GLP1 secretion stimulation,[5],8% (inactive)
same,inhibition of viability,[6],41.9% (inactive)
same,viability decrease (inhibition),[7],52.1% (active)
same,viability decrease (inhibition),[8],5.9% (inactive)
same,remaining activity,[9],124% (inactive)
same,fold change,[10]; [16],1.02 (inactive) and 0.948 (inactive) and 0.885 (inactive)
same,fold change,[10]; [17],0.961 and 0.963 and 4.02
same,cell count,[10]; [18],8760 and 8650 and 11500
same,cell count,[10]; [19],8570 and 9130 and 13000
same,z-score,[11],-0.1 (inactive) and -0.42 (inactive)
